From the supplement of paper PMC11732987, “Enantioselective OTUD7B fragment discovery through chemoproteomics screening and high-throughput optimisation” (Communications Chemistry, 2025)

What was measured:
Experiment in all cases: log2 ratio of Biotin-Ahx-Ub-VS probe labelling (fragment/DMSO); higher = less target engagement (more negative = stronger competition), active = hit call of the paper (q ≤ 0.05, log2 ratio ≤ -1)
Details in all cases: compound concentration: 200 uM; treatment time: 3 h
[1] = target: USP34 (UniProt Q70CQ2)
Chain of USP34 (Q70CQ2 whole entry, the tested form may be a part): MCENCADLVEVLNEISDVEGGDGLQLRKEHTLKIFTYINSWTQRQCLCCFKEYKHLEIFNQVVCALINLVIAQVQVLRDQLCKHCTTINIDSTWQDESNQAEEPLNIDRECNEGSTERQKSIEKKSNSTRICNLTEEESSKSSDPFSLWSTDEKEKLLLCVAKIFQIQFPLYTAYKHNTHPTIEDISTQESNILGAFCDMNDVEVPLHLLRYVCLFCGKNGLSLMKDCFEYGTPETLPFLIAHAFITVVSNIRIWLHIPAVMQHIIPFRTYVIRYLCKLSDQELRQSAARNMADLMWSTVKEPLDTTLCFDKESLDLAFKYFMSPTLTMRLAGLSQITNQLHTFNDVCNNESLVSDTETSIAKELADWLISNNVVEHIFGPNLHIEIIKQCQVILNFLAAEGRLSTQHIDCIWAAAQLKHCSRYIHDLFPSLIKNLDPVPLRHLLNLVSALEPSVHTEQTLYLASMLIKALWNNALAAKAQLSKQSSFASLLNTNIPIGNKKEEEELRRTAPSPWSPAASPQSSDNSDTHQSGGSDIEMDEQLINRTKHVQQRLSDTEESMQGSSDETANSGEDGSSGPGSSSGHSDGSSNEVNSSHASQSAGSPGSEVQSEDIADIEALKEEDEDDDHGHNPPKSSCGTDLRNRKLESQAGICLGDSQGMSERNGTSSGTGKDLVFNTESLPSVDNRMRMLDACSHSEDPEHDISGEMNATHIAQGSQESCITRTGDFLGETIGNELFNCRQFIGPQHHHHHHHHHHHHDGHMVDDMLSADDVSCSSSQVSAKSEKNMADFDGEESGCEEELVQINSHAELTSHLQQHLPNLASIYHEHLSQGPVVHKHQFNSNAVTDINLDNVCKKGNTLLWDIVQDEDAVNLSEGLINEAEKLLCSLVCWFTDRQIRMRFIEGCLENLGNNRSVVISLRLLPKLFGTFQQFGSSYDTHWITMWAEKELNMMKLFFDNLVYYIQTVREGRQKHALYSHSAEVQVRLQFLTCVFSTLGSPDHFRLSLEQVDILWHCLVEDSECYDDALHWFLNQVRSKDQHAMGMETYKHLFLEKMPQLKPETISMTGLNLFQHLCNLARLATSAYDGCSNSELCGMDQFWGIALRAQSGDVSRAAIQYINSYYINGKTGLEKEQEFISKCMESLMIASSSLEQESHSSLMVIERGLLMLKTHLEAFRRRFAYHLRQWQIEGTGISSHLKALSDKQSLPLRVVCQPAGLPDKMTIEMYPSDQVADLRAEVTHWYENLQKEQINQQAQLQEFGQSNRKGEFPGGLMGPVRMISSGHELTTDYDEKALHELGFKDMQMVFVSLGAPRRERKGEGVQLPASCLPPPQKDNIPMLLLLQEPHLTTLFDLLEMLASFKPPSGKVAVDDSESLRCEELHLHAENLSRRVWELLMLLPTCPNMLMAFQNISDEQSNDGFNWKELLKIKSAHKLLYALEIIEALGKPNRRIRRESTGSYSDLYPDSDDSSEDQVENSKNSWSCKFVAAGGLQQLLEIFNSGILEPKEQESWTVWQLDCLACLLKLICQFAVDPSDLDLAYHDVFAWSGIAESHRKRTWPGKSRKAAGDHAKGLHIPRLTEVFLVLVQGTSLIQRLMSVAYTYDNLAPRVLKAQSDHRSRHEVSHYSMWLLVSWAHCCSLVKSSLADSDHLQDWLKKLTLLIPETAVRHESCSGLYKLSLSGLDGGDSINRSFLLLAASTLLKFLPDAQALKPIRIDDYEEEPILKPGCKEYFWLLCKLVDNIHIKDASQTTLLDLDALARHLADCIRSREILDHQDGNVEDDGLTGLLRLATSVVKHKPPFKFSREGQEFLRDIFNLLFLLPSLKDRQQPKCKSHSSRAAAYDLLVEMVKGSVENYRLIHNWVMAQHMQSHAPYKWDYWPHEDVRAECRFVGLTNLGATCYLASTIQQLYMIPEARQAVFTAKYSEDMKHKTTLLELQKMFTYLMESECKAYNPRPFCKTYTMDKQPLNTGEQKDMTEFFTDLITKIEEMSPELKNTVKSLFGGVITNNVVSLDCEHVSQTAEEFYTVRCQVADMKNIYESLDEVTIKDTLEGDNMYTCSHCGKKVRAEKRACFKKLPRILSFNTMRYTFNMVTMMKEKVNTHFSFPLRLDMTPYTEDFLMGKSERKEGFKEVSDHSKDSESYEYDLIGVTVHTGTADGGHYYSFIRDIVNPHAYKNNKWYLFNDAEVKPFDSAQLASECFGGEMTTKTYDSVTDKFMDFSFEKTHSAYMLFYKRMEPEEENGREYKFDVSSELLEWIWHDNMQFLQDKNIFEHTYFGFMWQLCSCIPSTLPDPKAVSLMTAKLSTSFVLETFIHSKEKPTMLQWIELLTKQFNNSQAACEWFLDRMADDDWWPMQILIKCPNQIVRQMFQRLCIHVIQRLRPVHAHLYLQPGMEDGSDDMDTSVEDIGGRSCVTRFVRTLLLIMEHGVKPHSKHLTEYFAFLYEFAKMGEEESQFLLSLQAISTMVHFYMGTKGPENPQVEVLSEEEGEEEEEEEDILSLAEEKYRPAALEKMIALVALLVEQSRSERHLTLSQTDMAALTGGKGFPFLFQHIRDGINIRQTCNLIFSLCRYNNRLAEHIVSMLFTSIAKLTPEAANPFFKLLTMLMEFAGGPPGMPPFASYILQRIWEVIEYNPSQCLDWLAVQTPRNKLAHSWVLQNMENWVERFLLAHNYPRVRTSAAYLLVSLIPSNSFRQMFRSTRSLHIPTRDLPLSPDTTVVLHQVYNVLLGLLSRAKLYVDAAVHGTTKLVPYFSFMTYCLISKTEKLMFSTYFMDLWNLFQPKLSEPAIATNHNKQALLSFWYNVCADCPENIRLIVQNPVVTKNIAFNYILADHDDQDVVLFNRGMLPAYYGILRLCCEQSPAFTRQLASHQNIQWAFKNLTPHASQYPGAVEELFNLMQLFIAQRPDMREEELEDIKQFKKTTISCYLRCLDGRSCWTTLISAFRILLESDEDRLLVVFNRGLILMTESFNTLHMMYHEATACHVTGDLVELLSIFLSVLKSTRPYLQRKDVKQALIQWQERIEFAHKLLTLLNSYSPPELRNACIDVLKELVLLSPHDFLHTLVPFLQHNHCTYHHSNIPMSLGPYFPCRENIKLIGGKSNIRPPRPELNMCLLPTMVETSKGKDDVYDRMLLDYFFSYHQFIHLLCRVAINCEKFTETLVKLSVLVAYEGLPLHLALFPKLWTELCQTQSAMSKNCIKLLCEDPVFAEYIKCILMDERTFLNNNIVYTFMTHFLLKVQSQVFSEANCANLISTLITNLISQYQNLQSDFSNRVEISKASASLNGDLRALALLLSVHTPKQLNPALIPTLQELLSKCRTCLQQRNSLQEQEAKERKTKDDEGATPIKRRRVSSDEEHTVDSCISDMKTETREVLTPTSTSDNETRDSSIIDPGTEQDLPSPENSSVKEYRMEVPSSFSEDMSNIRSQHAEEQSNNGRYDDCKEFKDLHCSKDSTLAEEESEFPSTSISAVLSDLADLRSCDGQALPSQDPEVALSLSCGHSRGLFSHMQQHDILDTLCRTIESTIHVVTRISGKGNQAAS
Outline: (§1)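 Labelled DUBs from HEK293T lysate were NeutrAvidin-enriched, digested with LysC and trypsin, and run by diaPASEF LC-MS/MS. Before that, each 495 µg sample in Tris/CHAPS/IGEPAL buffer with protease inhibitors was treated in triplicate with fragment at 200 µM or vehicle for 3 h, then with Biotin-Ahx-Ub-VS at 0.5 µM final for 1 h. Values are average log2 ratios of fragment over vehicle by unpaired t-test, based on global-median-normalised Spectronaut label-free quantities from proteins with ≥2 unique peptides.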

[2] = target: T1, USP36 (UniProt Q9P275)
T1 sequence (whole entry): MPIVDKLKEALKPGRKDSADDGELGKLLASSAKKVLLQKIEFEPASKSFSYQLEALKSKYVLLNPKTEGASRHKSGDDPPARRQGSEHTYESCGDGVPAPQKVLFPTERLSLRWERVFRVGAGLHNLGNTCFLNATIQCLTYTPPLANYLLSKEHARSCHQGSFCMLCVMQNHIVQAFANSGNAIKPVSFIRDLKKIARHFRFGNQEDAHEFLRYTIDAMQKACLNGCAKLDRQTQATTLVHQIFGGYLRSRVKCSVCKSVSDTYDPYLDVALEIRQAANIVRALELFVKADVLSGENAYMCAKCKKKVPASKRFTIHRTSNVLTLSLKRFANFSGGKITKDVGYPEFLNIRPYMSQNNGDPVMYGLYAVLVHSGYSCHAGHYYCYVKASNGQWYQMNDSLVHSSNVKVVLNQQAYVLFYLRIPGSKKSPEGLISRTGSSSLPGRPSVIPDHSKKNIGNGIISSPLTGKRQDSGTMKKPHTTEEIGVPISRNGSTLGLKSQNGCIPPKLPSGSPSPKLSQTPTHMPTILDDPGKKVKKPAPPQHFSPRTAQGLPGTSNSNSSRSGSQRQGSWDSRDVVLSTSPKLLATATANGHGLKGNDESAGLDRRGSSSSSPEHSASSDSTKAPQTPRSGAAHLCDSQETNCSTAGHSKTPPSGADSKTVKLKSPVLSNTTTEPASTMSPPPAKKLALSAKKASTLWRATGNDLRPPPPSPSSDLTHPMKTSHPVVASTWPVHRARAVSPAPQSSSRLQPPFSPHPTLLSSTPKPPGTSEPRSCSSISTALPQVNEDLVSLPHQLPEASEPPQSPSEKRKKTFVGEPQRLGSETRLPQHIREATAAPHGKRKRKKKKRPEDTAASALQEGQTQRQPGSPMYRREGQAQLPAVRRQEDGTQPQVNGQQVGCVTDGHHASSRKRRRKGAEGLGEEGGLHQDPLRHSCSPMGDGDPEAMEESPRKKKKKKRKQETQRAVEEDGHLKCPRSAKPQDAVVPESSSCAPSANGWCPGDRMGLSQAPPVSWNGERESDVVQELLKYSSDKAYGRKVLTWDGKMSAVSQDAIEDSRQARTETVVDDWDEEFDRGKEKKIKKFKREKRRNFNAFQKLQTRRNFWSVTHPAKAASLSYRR
Outline: as §1

[3] = target: T2, USP38 (UniProt Q8NB14)
T2 sequence (whole entry): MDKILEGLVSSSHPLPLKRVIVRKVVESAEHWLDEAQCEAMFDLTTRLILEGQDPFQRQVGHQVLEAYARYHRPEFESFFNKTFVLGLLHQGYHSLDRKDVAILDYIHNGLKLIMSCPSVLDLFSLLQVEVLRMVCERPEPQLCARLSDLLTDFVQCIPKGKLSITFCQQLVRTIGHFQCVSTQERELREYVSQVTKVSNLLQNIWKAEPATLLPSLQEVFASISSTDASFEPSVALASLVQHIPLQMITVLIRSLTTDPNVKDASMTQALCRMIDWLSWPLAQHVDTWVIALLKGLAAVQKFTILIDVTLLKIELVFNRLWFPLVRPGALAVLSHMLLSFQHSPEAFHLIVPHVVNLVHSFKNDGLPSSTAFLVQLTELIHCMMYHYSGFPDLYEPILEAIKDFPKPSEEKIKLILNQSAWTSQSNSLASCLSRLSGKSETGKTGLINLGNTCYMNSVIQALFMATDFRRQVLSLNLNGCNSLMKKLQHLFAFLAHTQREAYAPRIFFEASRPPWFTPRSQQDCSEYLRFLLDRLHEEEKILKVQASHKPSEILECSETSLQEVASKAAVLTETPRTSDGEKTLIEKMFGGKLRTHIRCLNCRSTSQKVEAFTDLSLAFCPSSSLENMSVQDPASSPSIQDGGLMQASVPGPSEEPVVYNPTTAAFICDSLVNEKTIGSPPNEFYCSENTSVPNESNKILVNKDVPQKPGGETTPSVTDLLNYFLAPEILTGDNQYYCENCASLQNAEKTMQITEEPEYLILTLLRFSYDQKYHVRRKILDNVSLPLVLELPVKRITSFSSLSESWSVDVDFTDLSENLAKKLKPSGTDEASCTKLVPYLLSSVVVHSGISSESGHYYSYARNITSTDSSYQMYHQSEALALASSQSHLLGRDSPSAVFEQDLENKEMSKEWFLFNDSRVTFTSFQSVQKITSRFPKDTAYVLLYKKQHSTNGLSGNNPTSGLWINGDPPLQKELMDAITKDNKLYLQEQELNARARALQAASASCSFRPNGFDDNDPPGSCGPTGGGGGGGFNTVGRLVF
Outline: as §1

[4] = target: T3, USP39 (UniProt Q53GS9)
T3 sequence (whole entry): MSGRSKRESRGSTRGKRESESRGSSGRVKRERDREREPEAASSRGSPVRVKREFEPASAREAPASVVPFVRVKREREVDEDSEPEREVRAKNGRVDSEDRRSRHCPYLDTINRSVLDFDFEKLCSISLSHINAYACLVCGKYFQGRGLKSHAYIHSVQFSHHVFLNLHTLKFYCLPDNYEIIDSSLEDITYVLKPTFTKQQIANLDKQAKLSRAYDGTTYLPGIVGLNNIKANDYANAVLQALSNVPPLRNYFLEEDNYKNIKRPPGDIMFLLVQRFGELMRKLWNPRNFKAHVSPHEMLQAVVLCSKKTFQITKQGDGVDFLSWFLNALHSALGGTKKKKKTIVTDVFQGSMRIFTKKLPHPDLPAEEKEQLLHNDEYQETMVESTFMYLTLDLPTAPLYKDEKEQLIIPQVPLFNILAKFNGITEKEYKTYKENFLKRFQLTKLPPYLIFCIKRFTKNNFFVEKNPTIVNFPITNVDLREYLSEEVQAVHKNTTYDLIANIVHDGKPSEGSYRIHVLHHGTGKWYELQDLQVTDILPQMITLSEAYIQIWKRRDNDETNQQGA
Outline: as §1

[5] = target: T4, USP4 (UniProt Q13107)
T4 sequence (whole entry): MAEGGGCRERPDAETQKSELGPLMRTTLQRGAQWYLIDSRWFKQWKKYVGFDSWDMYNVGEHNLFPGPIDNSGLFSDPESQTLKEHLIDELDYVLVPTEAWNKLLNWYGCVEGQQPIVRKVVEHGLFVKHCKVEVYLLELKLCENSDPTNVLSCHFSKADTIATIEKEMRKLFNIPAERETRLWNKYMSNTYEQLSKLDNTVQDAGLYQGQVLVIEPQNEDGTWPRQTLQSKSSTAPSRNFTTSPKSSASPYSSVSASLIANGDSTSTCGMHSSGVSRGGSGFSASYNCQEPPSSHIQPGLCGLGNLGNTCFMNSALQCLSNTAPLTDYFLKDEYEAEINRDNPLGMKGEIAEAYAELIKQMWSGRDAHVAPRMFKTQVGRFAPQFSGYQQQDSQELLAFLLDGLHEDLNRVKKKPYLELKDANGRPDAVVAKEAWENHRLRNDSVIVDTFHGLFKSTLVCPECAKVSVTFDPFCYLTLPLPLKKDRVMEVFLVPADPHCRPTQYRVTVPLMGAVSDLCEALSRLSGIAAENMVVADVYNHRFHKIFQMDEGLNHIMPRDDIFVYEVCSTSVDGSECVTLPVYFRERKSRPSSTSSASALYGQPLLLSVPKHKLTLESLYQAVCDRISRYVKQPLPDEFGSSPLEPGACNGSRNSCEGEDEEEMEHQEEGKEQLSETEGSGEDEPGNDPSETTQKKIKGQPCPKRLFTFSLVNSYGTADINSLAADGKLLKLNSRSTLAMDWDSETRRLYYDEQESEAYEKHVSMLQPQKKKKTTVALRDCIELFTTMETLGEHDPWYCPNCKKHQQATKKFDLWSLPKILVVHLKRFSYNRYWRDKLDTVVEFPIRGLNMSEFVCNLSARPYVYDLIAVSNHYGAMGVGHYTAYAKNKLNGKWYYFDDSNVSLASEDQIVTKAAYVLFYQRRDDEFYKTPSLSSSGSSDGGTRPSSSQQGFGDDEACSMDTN
Outline: as §1

Measured: log2 ratio of Biotin-Ahx-Ub-VS probe labelling

Cc1ccn2cc(CNC(=O)CCl)nc2c1.Cl
inactive: [1] -0.192 | [2] -0.029 | [3] -0.0421 | [4] 0.0111 | [5] 0.0609
